Drawing on ChEMBL document CHEMBL4513216, “Probing the Open Global Health Chemical Diversity Library for Multistage-Active Starting Points for Next-Generation Antimalarials” (ACS Infect Dis, 2020), this text covers INHIBITION for 106 molecules.

The campaign covered roughly 69,000 compounds. About 8,600 (12%) showed an effect of 50% or more. The sample as a whole holds a higher share of strong results than the screen did.

This assay concerns Plasmodium berghei. Kind of assay: Screen against P. berghei liver stage (PbLuc), transformed with Luciferase, at 10uM. In kind it is functional, HepG2. To be noted: tested at 10 uM.
As for `COc1cccc(F)c1C(C)NC(=O)NCc1cnc(C)s1` (stereo unspecified), the INHIBITION is -8.66%.

With `CCn1cc(NC(=O)C2CCN(Cc3noc(C4CC4)n3)CC2)cn1`, the INHIBITION was 18.2%. The value for `Cc1nc(Nc2ncccn2)cc(C2CCCN2Cc2ncc[nH]2)n1` (stereo unspecified) was 18.9%; that for `CCCC(=O)NC(C)c1nnc2n1CCC2` (stereo unspecified) was 3.73%. Regarding `CS(=O)(=O)NCCC1CCCCN1C(=O)NCc1ccccn1` (stereo unspecified), the INHIBITION was 4.13%. For `COC(=O)[C@H]1C[C@@H](O)CCN1S(=O)(=O)c1cc(Cl)ccc1OC`, the INHIBITION is on record as -16.9%. The figure for `Cc1c(NC(=O)c2cccc(Br)c2)c(C(=O)N(C)C)nn1C` is 45.8%; for `Cc1ccsc1CN(Cc1ccccn1)CC(C)C` it is -21.5%. For the molecule `CC(=O)N[C@@H]1Cc2ccccc2[C@H]1Nc1nnc(C2CC2)o1`, the INHIBITION is listed as 52.6%. The value for `Cc1nc(N2CC[C@@H](c3ccc4ccccc4c3)[C@H](O)C2)no1` was 31.2%; that for `CCn1c(C)nnc1SCCNc1nc(C)ncc1S(C)(=O)=O` was -22.4%; that for `Cn1cc(-c2cnc(N3CCOCC3)nc2)cc1C(=O)NCCO` was 35.8%. The figure for `Cc1nc2ccccn2c1CN1C[C@@H](CN(C)CCO)[C@@H](CO)C1` is 29%; for `Cc1noc(C)c1CN1C[C@@H]2COC[C@H](C(=O)N3CCOCC3)[C@@H]2C1` it is 13.6%; for `CN1CCC(Cc2cncc(-c3ccccc3C(=O)O)n2)C1` (stereo unspecified) it is 56%.

On to `Cc1ccc(C(=O)N2CC[C@@]3(C[C@@H](NS(C)(=O)=O)CCO3)C2)s1`, for which the INHIBITION was 50.9%. `Cc1ccc(C(=O)N2CCN(CCCSCC#N)CC2)cc1F`: the INHIBITION is 5.41%. `CN(C)C(=O)c1cn[nH]c1C1CCCN1Cc1nccn1C` (stereo unspecified): the INHIBITION is recorded as 55.8%. Regarding `O=C(c1ccncc1)N1CCOC2(CCCN(c3nncs3)C2)C1` (stereo unspecified), the INHIBITION is given as 58.4%. With `Cc1ccc(NC(=O)Cn2ncc(SCC(N)=O)c(Cl)c2=O)c(F)c1`, the INHIBITION was determined as 64.5%. In the case of `Cc1cc(O)n(-c2ccc3nnc(C)n3n2)n1`, the INHIBITION is recorded as 6.83%. For `CC(=O)N[C@@H]1CN(C2CCN(c3cccc(Cl)c3)CC2)C[C@H]1C(C)C`, the INHIBITION is on record as 30.8%. `Oc1cccc(CN2CCN(C3CCc4ccccc4C3)CC2)c1` (stereo unspecified): the INHIBITION turned out to be 54.8%. For the molecule `CCOc1ccc(Cl)c(C(=O)N2CCN(C(=O)OC)CC2)n1`, the INHIBITION is given as -6.44%. As to `CCCN1CCCCCC1Cc1c(C(=O)NC)sc2ccccc12` (stereo unspecified), the INHIBITION stood at 17.235%. On to `Cc1cccc(CNC(=O)CC2CCN(S(C)(=O)=O)CC2)n1`, for which the INHIBITION came out at -20.6%. Regarding `CC(C)N1CCOCC2(CCCN(C(=O)c3cn(C)cn3)C2)C1` (stereo unspecified), the INHIBITION is -27.9%. Turning to `Cc1ccc(C)c(CC(=O)NC2(C#N)CCOCC2)c1`, the INHIBITION is 20.4%. The figure for `CCCn1c(C)c(CC(=O)NC(C)(C)CO)c2c1CC(C)(C)CC2=O` is 4.25%. Take `CCn1cc(NC(=O)C2CCN(CC(=O)NCC(C)C)CC2)cn1`: the INHIBITION was 37.4%. `CN(Cc1cnc(N)nc1)CC1CCCN(CCc2ccc(Cl)cc2)C1` (stereo unspecified): the INHIBITION was -7.94%.

Consider `Cc1cc(C(F)(F)F)cc(N2C[C@@H](CN(C)CCO)[C@@H](CO)C2)n1`, for which the INHIBITION is given as 0.348%. For `CN1[C@@H]2CC[C@H]1CN(C(=O)c1sccc1S(N)(=O)=O)CC2`, the INHIBITION is listed as 8.74%. Take `Cc1c(C(=O)NS(=O)(=O)c2ccsc2)cnn1CC(C)C`: the INHIBITION is given as 53.8%. The figure for `Cc1ncc(C)c(N2CCC(Cc3ccc(Cl)cc3)(C(=O)O)CC2)n1` is 12.7%; for `Cc1ccc(C(=O)NS(=O)(=O)c2cc(F)ccc2F)c(=O)[nH]1` it is -1.14%; for `CCN(C)c1ncnc2c1CCN(C(=O)c1cnccn1)CC2` it is -66%. Turning to `Cc1ccc2c(c1)CCCN2C(=O)c1cncc(Br)c1`, the INHIBITION turned out to be 6.88%. Consider `CS(=O)(=O)N[C@H]1CN(CCOCc2ccccc2)C[C@@H]1C1CC1`, for which the INHIBITION is listed as 15%. Consider `CC(=O)N1CCO[C@@H]2CN(S(=O)(=O)C3CC3)CC[C@@H]2C1`, for which the INHIBITION stood at 37.6%. For the molecule `CNC(=O)NCC1CCC2(CCN(c3ncccn3)CC2)CO1` (stereo unspecified), the INHIBITION came to 15.8%.

For the molecule `COc1ccc(-c2cc(C3CCCCCN3S(=O)(=O)N(C)C)on2)cc1` (stereo unspecified), the INHIBITION was determined as 55.2%. `Cc1cccc(N2CCN(CCC(=O)NCc3ccc(C)s3)CC2)c1`: the INHIBITION was 71.2%. As to `O=C1CC[C@H](C(=O)Nc2cnn(-c3ccccc3Br)c2)N1`, the INHIBITION came out at 30%. The value for `Cn1cc(CCC(=O)N2CCCC(n3cncn3)C2)cn1` (stereo unspecified) was 19.4%; that for `CC(C)N(C)S(=O)(=O)c1ccc2c(c1)CCN(C(=O)c1cccnn1)C2` was 23.2%. In the case of `Cc1cc(CN2CCOC(CNc3cccnn3)C2)on1` (stereo unspecified), the INHIBITION is recorded as 2.3%. On to `COCCNc1nnc(S(=O)(=O)CCC(C)(C)C#N)s1`, for which the INHIBITION came to 52.1%.

Consider `CCc1ccc(C2CC(=O)Nc3cc(NS(C)(=O)=O)ccc32)o1` (stereo unspecified), for which the INHIBITION turned out to be 85.3%.

As to `Cc1nc(C)c(CN2CCOC[C@H](Oc3ccccc3)C2)s1`, the INHIBITION is on record as 71.4%. As to `O=C(CCOc1cccc(Cl)c1)N1CCN(c2cnccn2)CC1`, the INHIBITION is on record as -8.11%.

Regarding `NCC1[C@H]2CN(CCc3ccccc3)C[C@@H]12` (stereo partly specified), the INHIBITION is 33.2%.

Consider `Cc1nccn1C1CCCN(C(=O)c2ccc3c(c2)COC3)C1` (stereo unspecified), for which the INHIBITION turned out to be 57.8%. In the case of `CS(=O)(=O)N1CCOCC2(CCN(C(=O)c3cnccn3)CC2)C1`, the INHIBITION is -6.23%. On to `COc1ccccc1NC(=O)N1CCCC1c1ccco1` (stereo unspecified), for which the INHIBITION is recorded as 1.45%. Turning to `CNC(=O)[C@@]12CCC3(CCN(S(C)(=O)=O)CC3)[C@@H]1CN(C(C)=O)C2`, the INHIBITION is 40.1%. As for `c1ccc(-n2cc(CN3CCCCC3Cn3cncn3)nn2)cc1` (stereo unspecified), the INHIBITION is 0.914%. On to `N#Cc1ccc(CN(CC(N)=O)C2CCCC2)cc1`, for which the INHIBITION was found to be 90.2%. As for `c1ccc(Cc2nnc(CN3CCCC3Cn3cccn3)o2)cc1` (stereo unspecified), the INHIBITION stood at 24%. The figure for `c1cc(CN2CC[C@H]3CO[C@H](CN4CCOCC4)[C@H]3C2)cs1` is 2.59%; for `Cc1ccc(=O)n(CC2(O)CCN(Cc3cccs3)CC2)n1` it is -20.2%.

Regarding `Cc1cnc(CCNC(=O)NCCc2ccc(O)cc2)s1`, the INHIBITION is recorded as 42.8%. Regarding `Cc1ccc(N2CCN(C(=O)COc3ncccn3)CC2)nn1`, the INHIBITION was found to be -38.7%.

Regarding `CC(Cn1cccn1)NC(=O)Nc1ccccn1` (stereo unspecified), the INHIBITION is -4.16%.

Consider `O=c1[nH]c(COc2ccc(Cl)cc2)nc2c1CCNC2`, for which the INHIBITION stood at -9.66%. The value for `O[C@@H]1CN(Cc2cc(Cl)cc3cccnc23)C[C@@H]1O` was 51.3%.

In the case of `O[C@H]1[C@H](NCCSc2ccccn2)c2ccccc2C12CCNCC2`, the INHIBITION is listed as 52.2%. Regarding `Cc1nc(C)n(CCNC(=O)C2(C)CC(c3ccccc3)=NO2)n1` (stereo unspecified), the INHIBITION is on record as 23%.

On to `CCn1cc(NC(=O)CN2CCC(Oc3ccc(F)cc3)CC2)c(C)n1`, for which the INHIBITION worked out at 58%. The value for `COc1cc2c(cc1CNC(Cc1cccs1)c1nccs1)OCCO2` (stereo unspecified) was 36.9%; that for `COc1ccc(CN2CCn3cc(CN4CCCCC4)nc3C2)cc1` was 0.79%. `CS(=O)(=O)NC[C@]12COC[C@H]1CN(CC1CCCC1)C2`: the INHIBITION worked out at 6.82%.

Regarding `CSCC(=O)Nc1ncn(Cc2cccc(Br)c2)n1`, the INHIBITION is on record as 69.3%.

For `COc1ccccc1N1CCN(C(=O)CSC(C)C)C(C)C1` (stereo unspecified), the INHIBITION was found to be 17.6%. Regarding `CC(C)Nc1nc(N2CCOCC2)nc2c1CN(CC(=O)N(C)C)CC2`, the INHIBITION came out at 20.5%. Turning to `CCN(CC)C(=O)Cn1cc(C(=O)NCCc2scnc2C)nn1`, the INHIBITION is 10.6%. On to `CCCOc1ccc(CCC(=O)Nc2nonc2C)cc1`, for which the INHIBITION is -11.3%.

Consider `Cc1cc(C)n(C2CN(c3ncnc4c3CCC4)C2)n1`, for which the INHIBITION was 0.868%. For `c1csc(CN2CCO[C@H]3[C@H](OCCN4CCCC4)CC[C@@H]32)n1`, the INHIBITION is given as 16.8%. On to `O=C(NC1CCCC1)N1C[C@H]2CN(c3ccncc3)C[C@@]2(C(=O)O)C1`, for which the INHIBITION was 28.7%. Regarding `Cc1cccc(CN2CCC3(CC2)CC(Oc2cccnc2)C3)n1`, the INHIBITION was determined as 0.923%. On to `CC(=O)N1CCc2nc(-c3ccccc3)nc(NC(C)C)c2CC1`, for which the INHIBITION was 59.3%. As to `COC(=O)N1CCCC(C(=O)NCCc2c[nH]c3cc(C)ccc23)C1` (stereo unspecified), the INHIBITION is recorded as 47.9%. As to `Cc1ccc(NC(=O)Cn2ncc(SCC(N)=O)c(Cl)c2=O)cc1`, the INHIBITION is 30.5%. Take `Fc1ccccc1OCCN1CCCCC1Cn1cncn1` (stereo unspecified): the INHIBITION amounted to -29.1%. With `CC(=O)N[C@H]1CCO[C@@H](c2cccc(NC(=O)Cc3ccccc3)c2)C1`, the INHIBITION worked out at 13.205%. As for `C/C=C(\C)CN1C[C@H](c2cccc(OC)c2)[C@@H](N)C1`, the INHIBITION came to -0.273%. In the case of `Cc1nc(C2CCCN2CCCc2nc3ccccc3o2)no1` (stereo unspecified), the INHIBITION stood at 21.6%. As to `CNc1nc(N2CCN(C)C(CCO)C2)nc2c1CCC2` (stereo unspecified), the INHIBITION turned out to be 23.5%. Consider `CN(C(=O)CNc1ccc(C#N)cc1)C1CCCCC1`, for which the INHIBITION was -87.7%. The value for `CCn1ccc(CN(C)C(=O)CSc2nnc(N)s2)n1` was 22.6%; that for `O=C(CCn1cncn1)N1C[C@@H]2CC[C@H]1CN(Cc1ccncc1)C2` was 22.4%; that for `Cn1nccc1NC(=O)c1cccc(CN2C[C@H]3CC[C@@H](C2)N3)c1` was 6.09%. Turning to `O=S(=O)(N1CCOCC1)N1CCCC1Cn1cccn1` (stereo unspecified), the INHIBITION was -5.71%. With `CC(C)N(C)CC(=O)NCC(Cc1ccc(F)cc1)C(N)=O` (stereo unspecified), the INHIBITION is recorded as -16%. `Cc1ccc([C@@H]2CN(S(=O)(=O)N(C)C)C[C@H]2N(C)C)cc1`: the INHIBITION is -11.1%. The figure for `CN(Cc1ccncn1)C(=O)CCC(=O)NC1CCCC1` is 39.4%; for `O=C(c1ccncc1F)N1Cc2nc(COCC3CC3)oc2C1` it is 55.7%; for `Cc1c(Cl)c(C(F)(F)F)nn1C(C)C(=O)NN1CCN(C)CC1` (stereo unspecified) it is 35.7%. The figure for `CNC(=O)Cc1cc2nccc(-c3c(OC)cccc3OC)n2n1` is 45.6%; for `COCC1CN(Cc2ccsc2)Cc2nn(C)cc21` (stereo unspecified) it is 22.2%; for `CCNCCC(Cc1ccccc1)c1ccco1` (stereo unspecified) it is 31.2%.

On to `O=C(c1ccc2nncn2c1)N1CCCC1c1noc(C2CC2)n1` (stereo unspecified), for which the INHIBITION amounted to 15.1%. In the case of `Cc1ncsc1C(=O)NCCN1CCCCCC1=O`, the INHIBITION is given as 25.4%. On to `COc1ccc(C2=NOC(CC#N)C2)cc1` (stereo unspecified), for which the INHIBITION amounted to 45.8%.

As for `CN(Cc1cccc2ncccc12)C(=O)CCC(F)(F)F`, the INHIBITION was 19.7%.
